The values that follow come from PubChem BioAssay.

This assay deals with Human papillomavirus type 1a E7 protein (residues 1-88). The assay is described as follows: HPV1a E7 small-molecule binders, primary screen, biochemical, small-molecule microarray, residues 1-88, 635 nm (AID 1129). The settings on record: small-molecule microarray binding, fluorescence 635 nm; higher = more signal.
As to `CC(CCN1CCCc2nc(C)c(C)cc21)=NOC(C)CN1CCCCc2nc(C)c(C)cc21` (stereo unspecified), the composite z-score stood at 1.2.
The value for `CCN1C(=O)[C@@H]2[C@H]3C(=CC[C@@H]2C1=O)C1(OCCCO1)[C@H]1O[C@H]1[C@H]3O` was 1.04; that for `Cc1ccc(S(=O)(=O)N[C@@H]2COC(=O)[C@@H](C)COC(=O)CC=C[C@H]2C)cc1` was 0.389; that for `COC(=O)C1=C(C)N(Cc2ccccc2)[C@]23O[C@](C(=O)OC)(C(=O)N2[C@@H]1c1ccccc1)C(C(=O)OC)=C3C(=O)OC` was 0.653.
In the case of `CC(C)CON=C1C[C@@H](O)[C@@H](O)[C@@H]2[C@@H]3C(=O)N(c4ccc(F)cc4F)C(=O)[C@@H]3CC[C@H]12`, the composite z-score stood at 1.11.
In the case of `CCOC(=O)CCN1C(=O)[C@H]2[C@H]3[C@H](O)[C@H](O)CC(=NOCC(C)C)[C@H]3CC[C@H]2C1=O` it was -0.204; in that of `CC(C)=CCCC(C)=CCON=C1C[C@@H](O)[C@@H](O)[C@@H]2[C@@H]3C(=O)N(C(C)(C)C)C(=O)[C@@H]3CC[C@H]12`, 0.635; in that of `C[C@H]1CC[C@H]2C(=O)O[C@H](COc3ccc(C(C)(C)C)cc3)CN2[C@@H]1c1ccc(Br)cc1`, 0.243.
`COC(=O)CC=C[C@@H](C)[C@@H](C=NO[C@@H]1O[C@H](COC(C)=O)[C@@H](OC(C)=O)[C@H](OC(C)=O)[C@H]1OC(C)=O)NS(=O)(=O)c1ccc(C)cc1` returned a composite z-score of -0.231.
The value for `CCOC(=O)[C@H](CC(C)C)NC(=O)CCC1CC(OC(=O)NCc2cccc3ccccc23)CC2(CCCC(COC(=O)NCc3ccncc3)O2)O1` (stereo partly specified) was 1.19; that for `CC(CCN1CCCc2nc(C)c(C)cc21)=NO[C@@H](C)c1cc(-c2c(C)cc(C)cc2C)no1` was 0.314; that for `O=C1[C@H]2[C@H]3[C@H](O)[C@H](O)CC(=NO[C@@H]4O[C@H](CO)[C@@H](O)[C@H](O)[C@H]4O)[C@H]3CC[C@H]2C(=O)N1c1cccc(Oc2ccccc2)c1` was 0.394.
In the case of `CCOC(=O)NN=C1C[C@@H](O)[C@@H](O)[C@@H]2[C@@H]3C(=O)N(c4ccc(F)cc4F)C(=O)[C@@H]3CC[C@@H]12` it was 0.574; in that of `C[C@H]1CC[C@H]2C(=O)OC(CO)CN2[C@@H]1c1ccc(Br)cc1` (stereo partly specified), -0.805; in that of `Cn1c(=O)n2n(c1=O)[C@H]1[C@H](O)[C@@H]3O[C@@H]3C(=NOCc3ccccc3)[C@H]1CC2`, -0.624.
In the case of `O=c1n(-c2ccccc2)c(=O)n2n1CC[C@@H]1C(=NOCc3ccccc3)[C@H]3O[C@H]3[C@@H](O)[C@@H]12` it was -0.0945; in that of `C[C@@H]1CC[C@H]2C(=O)O[C@@H](Cc3ccccc3)CN2[C@H]1c1ccc(Br)cc1`, 0.688.
Compound `CO[C@H]1COC(=O)[C@@H](C)COC(=O)[C@H](C)NC(=O)CC=C[C@H]1C` yielded a composite z-score of -0.764.
In turn, `CO[C@H]1COC(=O)CC=C[C@H](C)[C@@H](OC)COC(=O)[C@@H](C)COC(=O)CC=C[C@@H]1C` returned a composite z-score of -0.699.
In turn, `COC(=O)CC=C[C@@H](C)[C@@H](C=NOCC[C@@H]1C=C[C@H](OC(C)=O)[C@@H](COC(C)=O)O1)NS(=O)(=O)c1ccc(C)cc1` had a composite z-score of -0.185.
In the case of `CCOC(=O)CCN1C(=O)[C@H]2[C@H]3[C@H](O)[C@H](O)CC(=NNC(=O)OCc4ccccc4)[C@@H]3CC[C@H]2C1=O` it was 0.687.
The value for `CC(C)=CCCC(C)=CCON=C1C[C@@H](O)[C@@H](O)[C@@H]2[C@@H]3C(=O)N(Cc4ccccc4)C(=O)[C@@H]3CC[C@@H]12` was -0.369; that for `C[C@@H](ON=C1[C@H]2CCn3c(=O)n(-c4ccccc4)c(=O)n3[C@H]2[C@H](O)[C@@H]2O[C@H]12)c1cn([C@@H]2COC[C@H]2O)nn1` was 0.619; that for `COc1cc(O)c(C(=O)C=Cc2ccc3c(c2)OCO3)c(OC)c1` was -1.44.
In the case of `COC(=O)CC=C[C@@H](C)[C@@H](C=NO[C@H](C)c1cn([C@H](CO)Cc2ccccc2)nn1)NS(=O)(=O)c1ccc(C)cc1` it was 0.611; in that of `COc1ccc(O[C@H]2C=C[C@@H](c3ccccc3)O[C@@H]2COC(=O)CCC(C)=NO[C@@H]2O[C@H](COC(C)=O)[C@@H](OC(C)=O)[C@H](OC(C)=O)[C@H]2OC(C)=O)cc1`, 0.795; in that of `CCOC(=O)NN=C1C[C@@H](O)[C@@H](O)[C@@H]2[C@@H]3C(=O)N(Cc4ccc5c(c4)OCO5)C(=O)[C@@H]3CC[C@H]12`, 0.117.
`CCOC(=O)[C@H](CC(C)C)NC(=O)CCC1CC(OC(=O)NCc2cccc3ccccc23)CC2(CCCC(COC(=O)NCCC(C)C)O2)O1` (stereo partly specified) had a composite z-score of 0.572.
In the case of `CC(C)=CCCC(C)=CCON=C1C[C@@H](O)[C@@H](O)[C@@H]2[C@@H]3C(=O)N(C[C@@H]4CCCO4)C(=O)[C@@H]3CC[C@H]12` it was 1.13; in that of `CC=CC1=C(CO)C(=O)[C@@H]2O[C@@H]2C1=O`, -0.385.
The value for `CO[C@H]1COC(=O)CCC[C@@H](C)[C@H](OC)COC(=O)[C@@H](C)NC(=O)CC=C[C@@H]1C` was -1.12; that for `COc1ccc(O[C@H]2C=C[C@@H](c3ccccc3)O[C@@H]2COC(=O)CCC(C)=NOC[C@@H](O)[C@H]2O[C@@H]3OC(C)(C)O[C@@H]3[C@H]2O)cc1` was 0.835.
In the case of `O=C(NN=C1C[C@@H](O)[C@@H](O)[C@@H]2[C@@H]3C(=O)N(Cc4ccccc4)C(=O)[C@@H]3CC[C@@H]12)OCc1ccccc1` it was -0.0375.
On to `CCOC(=O)[C@H](CC(C)C)NC(=O)CCC1CC(OC(=O)NCc2cccc3ccccc23)CC2(CCCC(COC(=O)NCCc3ccc(Cl)cc3)O2)O1` (stereo partly specified), for which the composite z-score is 0.484.
In the case of `CO[C@@H]1C=CCC(=O)N2CCC[C@H]2C(=O)OC[C@@H](C)C(=O)OC[C@H]1C` it was -0.565.
The value for `CC(C)CON=C1C[C@@H](O)[C@@H](O)[C@@H]2[C@@H]3C(=O)N(C4CCCCC4)C(=O)[C@@H]3CC[C@H]12` was 0.666.
